# Screens as filed in PubChem.
# Compounds with a hit are over-represented: about 28% of the library has one in this group of screens.
# PLK1 kinase inh: PLK1 (human) kinase inhibition; P53350; recombinant PLK1 kinase, TR-FRET peptide phosphorylation; inhibition, % at 10 µM; 97,000 tested, 0.53% active; AID 619;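 active = inhibition of 50% or more in the single-concentration screen; inactive = inhibition below 50%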
# CYP2C9 inhib: blocks human cytochrome P450 2C9; CYP2C9 Supersomes, luciferin-H conversion, luminescence; inhibition, % at 5 µM; 96,000 tested, 20% active;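 active = blocking of liver enzyme CYP2C9 beyond about 50% at 5 µM, limit read from the data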
# CYP2C19 activ: activators of human cytochrome P450 2C19. recombinant CYP2C19, luciferin-H EGE luminescence; active compounds read high; 0 = fully inhibited enzyme, 1 = untreated enzyme. activation factor at 5 µM. P33261. 96,000 tested, under 10 active;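 active = activation factor of at least 2 at 5 µM in the primary screen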
# Target sequence (P33261 whole entry, looked up): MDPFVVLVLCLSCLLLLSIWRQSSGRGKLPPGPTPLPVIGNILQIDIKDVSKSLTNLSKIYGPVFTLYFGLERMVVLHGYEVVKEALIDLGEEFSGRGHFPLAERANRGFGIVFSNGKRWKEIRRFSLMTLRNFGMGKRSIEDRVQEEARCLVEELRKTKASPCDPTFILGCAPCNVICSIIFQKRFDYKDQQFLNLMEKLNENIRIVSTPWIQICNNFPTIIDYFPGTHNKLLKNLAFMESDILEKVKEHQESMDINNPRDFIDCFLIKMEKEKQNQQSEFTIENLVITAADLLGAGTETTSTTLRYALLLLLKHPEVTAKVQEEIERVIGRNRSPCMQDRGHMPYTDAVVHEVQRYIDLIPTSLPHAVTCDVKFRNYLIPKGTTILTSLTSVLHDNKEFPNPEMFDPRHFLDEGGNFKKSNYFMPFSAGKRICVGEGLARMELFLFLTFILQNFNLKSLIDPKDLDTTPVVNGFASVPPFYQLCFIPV
# CYP2C19 inh: inhibitors of human CYP2C19; 96,000 tested, 21% active; inhibition, % at 5 µM; P33261; AID 778; CYP2C19 Supersomes, luciferin-H EGE luminescence, 30 min;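 active = CYP2C19 inhibition above a set limit at 5 µM in the primary screen, cut at about 50% in these data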
# CYP2C9 act: activators of human CYP2C9; P11712; recombinant CYP2C9, luciferin-H conversion, luminescence; active compounds read high; factor 1 = untreated enzyme, 0 = blocked; activation factor at 5 µM; 96,000 tested, 1.4% active; AID 1024;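 active = activation factor of 2 or more for CYP2C9 at a 5 µM dose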
# Plk1 PBD FP: blocks phosphopeptide binding to human Plk1 polo box domain. P53350. Plk1 PBD phosphopeptide binding, fluorescence polarization. AID 693. inhibition, %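 (tested at about 20 µM)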. 97,000 tested, 0.13% active; in the data active = inhibition above about 34%, passing the limit was not always enough
# Hits are given with their value; . = inactive; / = no result shown.
SMILES,PLK1 kinase inh,CYP2C9 inhib,CYP2C19 activ,CYP2C19 inh,CYP2C9 act,Plk1 PBD FP
CCOC(=O)C1(Nc2nccs2)Sc2ccccc2NC1=O (centres undefined),.,.,.,64.2,.,.
CCOC(=O)C1=C(C)Nc2ncnn2C1/C=C/c1ccccc1 (centres undefined),.,63,.,57,.,.
COc1ccccc1CN1C(=O)CN(C2CCCCCC2)C(=O)C1c1ccc(F)cc1 (centres undefined),.,.,.,57.4,.,.
C/C(=N\OC(=O)c1cccc(C(F)(F)F)c1)c1sc(-c2ccccc2)nc1C,.,.,.,.,.,.
CCCc1cc(=O)[nH]c(SCC(=O)N2CCN(c3ccc(F)cc3)CC2)n1,.,.,.,.,.,.
CS(=O)(=O)N1CCC(C(=O)Nc2ccc3c(c2)OCCO3)CC1,.,.,.,.,.,.
CCOc1cc(C#N)c(NC(=O)Cn2nnc3ccccc32)cc1OCC,.,.,.,.,.,.
COc1ccc(C)cc1NC(=S)NNC(=O)c1ccccc1Cl,.,.,.,60.6,.,.
O=C(CCN1C(=O)c2ccccc2C1=O)OCn1nnc2ccccc2c1=O,.,.,.,.,.,.
Cc1cnc(C(=O)Nc2nccs2)cn1,.,.,.,.,.,.
COc1ccccc1NC(=O)C1CC(=O)OC1c1ccccc1 (centres undefined),.,.,.,78,.,.
CC(C)CCN(C)C1CCN(C(=O)Nc2c(F)cccc2F)CC1,.,.,.,.,.,.
CCOC(=O)c1cc2sc(C)cc2n1CC(=O)N1CCN(C(=O)c2ccco2)CC1,.,.,.,.,.,.
COc1ccc(-c2ncncc2-c2csc(C)n2)c(O)c1OC,.,52,.,63,.,.
O=C(c1coc(=O)c(Br)c1)N1CCCc2ccccc21,.,.,.,.,.,.
O=C(Cn1nnc(-c2ccccc2NC(=O)c2cccs2)n1)Nc1ccccc1,.,76,.,.,.,.
COc1ccc(C(=O)Nc2ccc3c4c(cccc24)CC3)cc1,.,.,.,.,2.2,.
COC(=O)c1c(NC(=O)CSc2nnnn2C)sc(C)c1C,.,66,.,65,.,.
Cc1noc(C)c1S(=O)(=O)N1CCCC(C(=O)NCCc2ccc(Cl)cc2)C1 (centres undefined),.,.,.,69.4,.,.
CCOc1ccc(C2CC(=O)c3c([nH]c(C(=O)OC)c3C)C2)cc1OC (centres undefined),.,52,.,.,.,.
Cc1[nH]c2ccccc2c1C(=O)CN1CCC2(CC1)OCCO2,.,.,.,.,.,.
Cc1[nH]c2ccc(OCc3ccccc3)cc2c1CCN1C(=O)OC(C)(C)C1(C)O (centres undefined),.,.,.,51,.,.
COc1ccc(C2NC(C(=O)O)CS2)cc1COCC(F)(F)F (centres undefined),.,/,/,/,/,.
CCOC(=O)C1CCN(C(=O)c2ccc(OCC)c(OCC)c2)CC1,.,.,.,.,.,.
COc1ccc(Cl)cc1Nc1nc(C)cc(C)c1C(N)=O,.,/,/,/,/,.
SMILES,PLK1 kinase inh,CYP2C9 inhib,CYP2C19 activ,CYP2C19 inh,CYP2C9 act,Plk1 PBD FP
CO/N=C\C(=N\Nc1ccc(OC)cc1)C(=O)c1ccccc1,.,.,.,.,.,.
COc1ccc(OC)c(C2C(C(=O)Nc3nc4ccccc4s3)=C(C)NC3=C2C(=O)CCC3)c1 (centres undefined),.,74.1,.,63.9,.,.
COc1cc(C(=O)NCCc2ccc(S(N)(=O)=O)cc2)cc(OC)c1OC,.,.,.,.,.,.
COc1c2c(nc3occc13)C(CC=C(C)C)(OC)C(O)CC2 (centres undefined),.,/,/,/,/,.
CNc1c([N+](=O)[O-])cnn1-c1ccc(Cl)cc1Cl,.,.,.,52.8,.,.
CCOC(=O)c1c(NC(N)=O)sc(C)c1C,.,52,.,.,.,.
CCC(=O)N1CCN(c2ccc(Cl)cc2NC(=O)c2ccc(N3CCCC3)c([N+](=O)[O-])c2)CC1,.,.,.,.,.,.
Cc1ccc(S(=O)(=O)n2nc(-c3ccco3)nc2SCc2ccccc2)cc1,.,70,.,55,.,.
O=C(OCc1nc2ccccc2c(=O)[nH]1)c1cccs1,.,59,.,58,.,.
COc1nc(-c2ccc(Cl)cc2)ccc1-c1noc(-c2ccncc2)n1,.,/,/,/,/,.
COc1ccc(-n2ncc(S(=O)(=O)c3ccccc3)c2-c2ccc(Cl)cc2)cc1,.,72,.,.,.,.
CCOC(=O)C1CCCN(c2c(Nc3ccc(OCC)cc3)c(=O)c2=O)C1 (centres undefined),.,.,.,.,.,.
